The record followed here is PubChem BioAssay AID488890 (Southern Research Specialized Biocontainment Screening …, 2010).

As usually defined, the inhibition is the relative decrease from the control value, in per cent.

Screen size: about 320,000 compounds; about 1,300 (0.41%) were called active. Roughly 3% stayed inconclusive and do not appear here. No rule for the calls is given here. The list is a sample of the results. Measured potencies and affinities stand elsewhere.

This assay is described as follows: growth inhibition of non-replicating M. tuberculosis (AID 488890).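 Also: plate controls were DMSO cells for no effect and high antibiotic wells for full effect.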 To be noted: Mycobacterium tuberculosis non-replicating, at 25 µM, stronger effect = higher value.
As for `CCOc1ccc(Nc2cc(C)nc(N3CCOCC3)n2)cc1`, the inhibition was determined as 4.96%.

Regarding `Cc1cc(NCCO)nc(-n2nc(C)cc2C)n1`, the inhibition was determined as 39.2%. Next, `CNc1cc(C)nc(-n2nc(C)cc2C)n1`: 77.6%.

For the compound `COc1ccc(Nc2cc(C)nc(N3CCOCC3)n2)cc1`, the inhibition was determined as 11.6%. Next, `COC1(c2cc(-c3ccccc3)nc(N)n2)CCCCC1`: 39.4%; `CC1CN(C(C)C(=O)NC(c2ccccc2)c2ccccc2)CC(C)O1` (centres undefined): -1.17%; `Cc1cc(NC(=O)CSc2nnnn2-c2ccc(C)c(C)c2)no1`: -1.12%.

`O=C(C1CCCN(S(=O)(=O)c2ccc(Br)cc2)C1)N1CCOCC1` (centres undefined): the inhibition was -4.37%. The result for `COCCn1cnc2c1c(=O)[nH]c(=O)n2Cc1ccccc1` reads -2.83%; that for `O=c1c2c(nc3c(-c4cccc(Br)c4)c[nH]n13)CCCC2`, 76.9%. The result for `Cc1[nH]n2c(=O)c3c(nc2c1-c1cccc2ccccc12)CCC3` reads 61.6%; that for `N#Cc1c[nH]n2c(=O)c3c(nc12)CCC3`, -2.17%.

As to `Cc1[nH]n2c(=O)c3c(nc2c1-c1ccc(F)cc1)CCCC3`, the inhibition stood at 18.2%. On to `Cc1ccc(S(=O)(=O)/N=C(/Nc2ccc(F)cc2F)c2ccc(F)cc2)cc1`, for which the inhibition was -16.3%.

With `CC(Oc1ccc(Cl)cc1Cl)C(=O)Nc1ncccn1` (centres undefined), the inhibition stood at 61.7%. The result for `Cc1cccc(C)c1OC(=O)CCN1C(=O)C2C3C=CC(C4CC34)C2C1=O` (centres undefined) reads 67.5%. Next, `Cc1ccc(SCC(=O)NCC2COc3ccccc3O2)cc1` (centres undefined): 29.9%; `C/C(O)=C/c1nc2ccccc2[nH]c1=O`: 1.47%. With `Cc1ccc2oc(=O)c(/C=C(\O)C(C)(C)C)nc2c1`, the inhibition is -1%. Take `c1ccc2oc(CCc3nc4ccccc4o3)nc2c1`: the inhibition was -3.04%. With `CC(C)(C)/C(O)=C/c1nc2ccccc2[nH]c1=O`, the inhibition was -2.24%.

For the compound `Cc1ccc2oc(=O)c(/C=C(\O)CC(C)C)nc2c1`, the inhibition was -17.2%. As to `CCS(=O)(=O)CCSc1nc2ccccc2o1`, the inhibition was -14.9%. Next, `Cc1ccc(C(=O)CN2C(=O)NC3(CCCCCC3)C2=O)c(C)c1`: -9.85%; `CCOc1ccc(-c2nnc3sc(COc4ccc(Cl)cc4)nn23)cc1`: -1.47%.

On to `CS(=O)(=O)Nc1cccc(C2=NN(C(=O)c3ccccc3Cl)C(c3ccccc3O)C2)c1` (centres undefined), for which the inhibition came to 30.8%. Next, `CC1CCN(S(=O)(=O)c2cccc(C(N)=O)c2)CC1`: 0.16%.

Take `CCn1c(CCCCc2n[nH]c(=S)n2CC)n[nH]c1=S`: the inhibition was -11.8%. For `CC(=O)Nc1ccc(NC(=O)C2CCN(C(=O)NC3CCCCC3)CC2)cc1`, the inhibition is -3.9%. `Cn1nc(C(=O)NNC(=O)C2CSC3(C)CCC(=O)N23)c2ccccc2c1=O` (centres undefined): the inhibition was -11.1%. With `O=C(NCCCn1ccnc1)c1cc2cc([N+](=O)[O-])ccc2oc1=O`, the inhibition was -4.48%. Consider `Cc1ccc2[nH]c(C)c(CCNC(=O)c3c(N)no[n+]3[O-])c2c1`, for which the inhibition amounted to 28.6%.

Take `COC(=O)c1ccc(-c2csc(NC(=O)C3=COCCO3)n2)cc1`: the inhibition stood at 34.1%.

On to `CC(C)NC(=O)c1cc(=O)n(C)c(=O)n1C`, for which the inhibition came to 1.53%.

For `Cc1nn(C)c(Oc2ccc(Cl)cc2)c1C(=O)O`, the inhibition was 5.18%. With `O=S(=O)([N-]c1nc2ccccc2nc1-n1cc[n+](Cc2ccccc2)c1)c1ccc(Br)cc1`, the inhibition amounted to 8.51%.

As to `Cc1cccn2c(=O)c3cc(C(=O)N4CC(C)CC(C)C4)sc3nc12` (centres undefined), the inhibition was 0.79%.

As for `CC(C)Cn1c(NCCN(C)C)nc2c1c(=O)[nH]c(=O)n2C`, the inhibition was -11.4%. The result for `Cn1c(=O)[nH]c(=O)c2c1nc(N)n2Cc1ccccc1` reads -16.3%. With `CSc1nc2c(c(=O)[nH]c(=O)n2C)n1Cc1ccccc1`, the inhibition turned out to be 4.61%.

`Cc1cc(C)n(-c2nc3c(c(=O)[nH]c(=O)n3C)n2CC(C)C)n1`: the inhibition amounted to 0.87%. Consider `O=C(Nc1nnc(S(=O)(=O)N2CCCC2)s1)c1cccc([N+](=O)[O-])c1`, for which the inhibition worked out at 43.7%. Next, `NC(=O)c1ccc[n+](Cc2ccccc2)c1`: -8.91%; `CC(C)(C)C1CCC(C(=O)Nc2ccccc2)CC1` (centres undefined): 77.8%; `CCN1CCCC1CNC(=S)Nc1ccc(C(C)=O)cc1` (centres undefined): 16.8%. The result for `COc1cc(/C=C2\N=C(C)OC2=O)cc(OC)c1OC` reads -3.11%; that for `COc1cc(/C=C2\SC(c3ccc(C)cc3)=NC2=O)cc(OC)c1OC`, 16.6%; that for `CCCC1CC(C)(C(=O)CSc2n[nH]c(-c3ccccc3)n2)OC1=O` (centres undefined), -9.58%. Take `CCOc1nc2ccccc2cc1/C=C/C(=O)O`: the inhibition is 16.5%.

In the case of `Cc1ccc(N2C(=O)CC(N3CCSCC3)C2=O)c(C)c1` (centres undefined), the inhibition is 66.2%.

As to `O=C1CC(N2CCSCC2)C(=O)N1c1ccccc1` (centres undefined), the inhibition was found to be 17.6%. The result for `COc1ccc(C(=O)O/N=C(/c2cccs2)C(C)(C)C)cc1` reads 35.7%; that for `COc1ccc(-c2nnc(NC(=O)Cc3ccccc3)s2)c(OC)c1`, 6.43%. Regarding `O=C(Nc1nncs1)c1cc2c(s1)CCC2`, the inhibition turned out to be 2%. In the case of `O=C(CCS(=O)(=O)c1ccccc1)Nc1nc(-c2cccs2)cs1`, the inhibition was 75.7%. Next, `O=C(Nc1nc(-c2ccncc2)cs1)c1ccco1`: -9.61%; `Cc1cccc(Nc2nc(-c3cccs3)cs2)n1`: 3.92%; `COc1ccc(CCNc2nc(-c3cccnc3)cs2)cc1OC`: -6.11%. Consider `Cc1cccc(Nc2nc(-c3ccc(F)cc3)cs2)n1`, for which the inhibition came out at 18.9%.

As to `O=C(CCS(=O)(=O)c1ccccc1)Nc1nc(-c2ccc(F)cc2)cs1`, the inhibition was determined as 0.28%. The result for `O=C(Nc1nc(-c2ccccc2)cs1)c1ccco1` reads 11.8%. The result for `COc1ccc(CCNc2nc(-c3ccncc3)cs2)cc1OC` reads 15.7%; that for `O=C1CC(/C=C/c2ccc([N+](=O)[O-])cc2)=Nc2ccccc2N1`, 30.3%. As to `Cc1ccc(C)c(N2N=C(C(=O)O)CCC2=O)c1`, the inhibition was -0.55%.

For the compound `Cc1cc(N2CCN(c3ccccc3)CC2)n2nnnc2n1`, the inhibition is -6.03%. Next, `O=C(c1nc2ccccn2c1CNCCCn1nnc2ccccc21)N1CCOCC1`: -59.9%; `O=C(CSc1nnc(-c2ccncc2)o1)Nc1ccccc1Cl`: -10.3%; `Cc1cc(C)cc(N(CCC#N)C(=O)CSc2ncnc3sccc23)c1`: 7.69%.

Regarding `Cc1ccc(C(=O)N[C@H](C(=O)N2CCN(c3ccccc3F)CC2)C(C)C)cc1`, the inhibition is 9.21%. `COc1ccc2cc(C(=O)C3CCCN(C(=O)c4snnc4C)C3)ccc2c1` (centres undefined): the inhibition stood at 16.9%. Take `O=C(O)c1ccc2noc(-c3ccccc3)c2c1`: the inhibition stood at 26.3%. The result for `COc1ccc(CNC(=O)CN(C(=O)CCC(=O)Nc2ccccn2)c2ccccc2OC)cc1` reads 10.4%; that for `c1ccc(-c2csc(Nc3cccnc3)n2)nc1`, 24.5%. As for `c1ccc(Nc2nc(-c3ccncc3)cs2)cc1`, the inhibition was found to be 0.69%.

For the compound `CC(C)(C)[C@H](N)C(=O)N[C@H]1CCC2C3CC=C4C[C@@H](O)CC[C@]4(C)C3CC[C@@]21C` (some centres undefined), the inhibition came out at 67.1%.

On to `CC(C)OC(=O)c1cc(C(=O)c2cc(Br)ccc2O)coc1=N`, for which the inhibition stood at 76.9%. Next, `COC(=O)c1cc(C(=O)c2cc(Cl)ccc2O)coc1=N`: 36%; `COc1cc(OC)cc(-c2nnc(NC(=O)CCS(=O)(=O)c3ccccc3)o2)c1`: 78.9%; `CC(=O)Nc1nnc(-c2ccco2)o1`: 4.52%. Next, `Cc1ccccc1C(=O)Nc1nnc(-c2ccco2)s1`: -20.8%; `O=C(Cc1ccccc1)Nc1nnc(-c2ccco2)o1`: -4.54%. In the case of `CCCCN(C(=O)CSCC(=O)Nc1ccc(OC)cc1)c1c(N)n(Cc2ccccc2)c(=O)[nH]c1=O`, the inhibition came to 33%. The result for `Cc1ccc[n+](CC(=O)Nc2nc3ccccc3s2)c1` reads 2.08%. Turning to `CN(C(=O)CN1CC=C(c2ccccc2)CC1)c1c(N)n(Cc2ccccc2)c(=O)[nH]c1=O`, the inhibition came to 8.33%. As for `CN(C(=O)COC(=O)Cc1c(Cl)cccc1Cl)C1CCS(=O)(=O)C1` (centres undefined), the inhibition was -4.22%. As for `CCCCCC(=O)Nc1ccc2ccccc2c1`, the inhibition is 58.5%.

Regarding `CCC(=O)Nc1ccc2ccccc2c1`, the inhibition came to 14.1%. In the case of `CCCCn1c(N)c(N(Cc2ccccc2OC)C(=O)c2ccc(N3CCCC3=O)cc2)c(=O)[nH]c1=O`, the inhibition worked out at 18.9%. Regarding `N#CCSc1ncccc1-c1nc2ccccc2[nH]1`, the inhibition is -0.28%.

Consider `Nc1cccc(Nc2ccccc2)c1`, for which the inhibition turned out to be 2.41%. The result for `c1ccc(Nc2cccc3c(Nc4ccccc4)cccc23)cc1` reads 42.5%. In the case of `COc1ccc(Nc2cccccc2=O)cc1`, the inhibition turned out to be 3.01%. The result for `Cc1ccc(Nc2cccccc2=O)cc1` reads 16.8%; that for `Nc1ccccc1Nc1cccc(C(F)(F)F)c1`, 47%.

Take `c1ccc(Nc2ccccc2)cc1`: the inhibition was 6.24%.

On to `Cc1ccc(Nc2ccccc2)cc1`, for which the inhibition came out at 1.99%. `COc1ccc(Nc2ccccc2C(=O)O)cc1`: the inhibition was found to be 3.87%. The result for `Cn1nc(C(=O)NNC(=O)c2cccc(Cl)c2)ccc1=O` reads 1.12%. Next, `O=S(=O)(NC1=NCCCCC1)c1cc(F)ccc1F`: -1.39%. As for `CC1(C)Oc2ccc(C(=O)N/N=C/c3ccc(O)cc3)cc2NC1=O`, the inhibition is 4.72%.

As to `CC(Sc1n[nH]c(N)n1)C(=O)Nc1cccc2ccccc12` (centres undefined), the inhibition was 11%. In the case of `Cc1nn(-c2ccccc2)c(C)c1/C=N/NC(=O)c1cc(-c2cccs2)[nH]n1`, the inhibition amounted to 47.5%. As to `O=C(Nc1cccc(Br)c1)c1ccc2nc(N3C(=O)CCC3=O)sc2c1`, the inhibition was found to be 3.99%.

Turning to `Nc1c(C(=O)c2ccccc2)sc(Nc2ccccc2)c1S(=O)(=O)c1ccccc1`, the inhibition came out at 12.2%. The result for `COCCCC1CCN(C(=O)C2CCC(=O)N(C3CCCC3)C2)CC1` (centres undefined) reads -6.84%; that for `CCNc1nc(=S)nc(NC(C)C)[nH]1`, -23%. With `CC(=O)Nc1ccc(C(=O)OCc2ccc(F)cc2Cl)cc1`, the inhibition came out at 50%. For `COc1ccc(NC(=O)/C(C#N)=C/c2c(C)nn(-c3ccc(F)cc3)c2Cl)cc1OC`, the inhibition stood at 9.54%. Next, `CCN(CC)S(=O)(=O)c1ccc(N2CC(C(=O)NCCc3ccc(Cl)cc3)CC2=O)cc1` (centres undefined): 28.6%; `O=C(N/N=C/c1ccc(F)cc1)c1c(O)c2ccccc2[nH]c1=O`: 25.9%.

Consider `O=C(N/N=C/c1ccccc1)c1c(O)c2ccccc2[nH]c1=O`, for which the inhibition stood at 58.7%.

Consider `Cc1ccc(NC(=S)N(CCCN2CCOCC2)Cc2cccnc2)cc1C`, for which the inhibition was -0.2%.

As for `CSCCC(NC(=O)OCc1ccccc1)C(=O)O` (centres undefined), the inhibition was -8.32%.

As to `Cc1ccc(SCC(=O)c2cc(C)c(O)c(C)c2)cc1`, the inhibition amounted to 0.12%. Next, `O=c1cc(-c2ccccc2Cl)oc2cccc(O)c12`: -8.34%; `O=c1cc(-c2ccccc2Cl)oc2c(Br)ccc(O)c12`: -2.73%.

As to `Nc1ccc2oc(-c3ccccc3Cl)cc(=O)c2c1O`, the inhibition is -0.76%. Next, `Nc1ccc(O)c2c(=O)cc(-c3ccccc3Cl)oc12`: -0.68%.

On to `COc1ccc(-c2[nH]nc3c2C(c2ccc(OC(=O)N4CCOCC4)cc2)C(C#N)=C(N)O3)cc1` (centres undefined), for which the inhibition is 13.2%.
